High-throughput results from PubChem BioAssay.
cardiac RTF act: cardiac RTF calcium sensitization; 0.24% of 340,000 active; P19429+P45379; activation, % at 7.2 µM; IANBD-labeled TnC RTF fluorescence at EC20 calcium; 0% EC20 calcium, 100% full calcium;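 active = activation above the mean over all tested compounds plus 3 SD, cut at about 30% in these data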;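 note: rise in fluorescence read as greater calcium sensitivity of cardiac thin filaments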
RTF Ca sens inh: cardiac RTF calcium desensitization. inhibition, % at 7.15 µM. 0.12% of 340,000 active. IANBD-labeled cardiac RTF, Ca2+ fluorescence;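 active = inhibition above the mean inhibition of all tested compounds plus 3 SD, cut at about 17% in these data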;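 note: assay run at fixed EC70 calcium of 1.6 mM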
Keap1 Nrf2 FP: disrupts human Keap1 binding to Nrf2 peptide | Keap1 Kelch-Nrf2 peptide fluorescence polarization, 1536-well | Q14145 | 0.15% of 340,000 active | inhibition, % at 9.4 µM; in the data active = inhibition above about 12%; inconclusive = no clear call, values can overlap the other calls; inactive = below about 7.3%;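 note: human Keap1 Kelch domain with fluorescein labeled Nrf2 9mer peptide probe; 0% = neutral control wells and 100% = peptide positive control; higher means more block of Keap1 binding to Nrf2 peptide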
C-LANA FP: inhibitors of KSHV LANA C-terminal domain DNA binding; MBP-C-LANA/FAM-LBS DNA binding, fluorescence polarization; inhibition, % at 9 µM; 0.078% of 340,000 active;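 active = highest replicate inhibition at or above 60% at 9 µM, even if other replicates fall short; inactive = all replicates below 60% inhibition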;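 note: 0% = neutral control wells and 100% = 4 µM acridine orange control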
LANA-H2B inh: blocks KSHV LANA binding to histone H2A/H2B; Q9QR71; cell-free LANA-H2A/H2B peptide, fluorescence polarization; inhibition, % (no concentration beside the values); 0.6% of 320,000 active; AID 2629; in the data active = inhibition mostly above about 10%, no sharp cut-off; inactive = mostly below about 6.7%
Target sequence (Q9QR71 whole entry, looked up): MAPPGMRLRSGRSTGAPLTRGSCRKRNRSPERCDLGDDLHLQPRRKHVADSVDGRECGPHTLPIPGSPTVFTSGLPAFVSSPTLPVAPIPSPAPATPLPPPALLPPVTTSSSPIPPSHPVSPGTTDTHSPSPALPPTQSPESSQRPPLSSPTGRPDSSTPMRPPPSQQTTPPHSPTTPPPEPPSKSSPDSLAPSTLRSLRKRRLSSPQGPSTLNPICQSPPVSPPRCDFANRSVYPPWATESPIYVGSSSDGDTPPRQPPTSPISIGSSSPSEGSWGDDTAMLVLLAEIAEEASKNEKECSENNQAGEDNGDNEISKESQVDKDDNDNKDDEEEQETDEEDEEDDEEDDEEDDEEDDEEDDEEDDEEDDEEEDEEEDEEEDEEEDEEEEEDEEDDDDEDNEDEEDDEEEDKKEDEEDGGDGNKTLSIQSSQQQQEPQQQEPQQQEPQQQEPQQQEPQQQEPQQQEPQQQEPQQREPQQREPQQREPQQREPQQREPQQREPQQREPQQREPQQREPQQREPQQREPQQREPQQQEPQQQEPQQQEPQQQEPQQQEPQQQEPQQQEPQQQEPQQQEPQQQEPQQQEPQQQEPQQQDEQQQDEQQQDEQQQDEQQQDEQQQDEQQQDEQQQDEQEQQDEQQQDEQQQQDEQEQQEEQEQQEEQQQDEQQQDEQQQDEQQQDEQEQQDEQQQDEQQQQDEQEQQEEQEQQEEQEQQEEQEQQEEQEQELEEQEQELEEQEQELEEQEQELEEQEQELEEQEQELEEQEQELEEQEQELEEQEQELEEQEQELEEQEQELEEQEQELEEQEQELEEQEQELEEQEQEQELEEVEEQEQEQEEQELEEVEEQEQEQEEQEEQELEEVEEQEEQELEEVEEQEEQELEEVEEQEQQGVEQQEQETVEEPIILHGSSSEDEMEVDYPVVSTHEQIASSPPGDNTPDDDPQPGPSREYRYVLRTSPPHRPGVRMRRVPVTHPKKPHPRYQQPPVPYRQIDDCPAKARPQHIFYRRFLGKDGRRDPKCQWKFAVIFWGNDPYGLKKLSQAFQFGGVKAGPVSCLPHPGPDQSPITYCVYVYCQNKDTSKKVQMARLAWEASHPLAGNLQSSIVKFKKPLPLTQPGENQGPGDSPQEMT
Starred values were filed as active, the others as inactive; i = inactive; ? = inconclusive; · = not tested or not shown; + = active, no number. Sampled rows, rich in hits. Any-hit rate of the full collection: about 1%.

SMILES | cardiac RTF act | RTF Ca sens inh | Keap1 Nrf2 FP | C-LANA FP | LANA-H2B inh
COc1ccc(NC(=O)CN2C(=O)NC(C)(C3CC3)C2=O)cc1S(=O)(=O)N1CCOCC1 (stereo not given) | 0 | -5 | -3 | 0 | -2
c1ccc(-c2nc(-c3cccnc3)n[nH]2)cc1 | · | · | · | · | -1
COc1ccc(S(=O)(=O)Nc2ccccc2N2CCOCC2)cc1[N+](=O)[O-] | -2 | 0 | 0 | -5 | -9
COc1cc(/C=C2\Oc3cc(O)ccc3C2=O)ccc1O | 41* | -50 | -26 | -12 | -9
O=C(NCCC1=CCCCC1)c1cc(S(=O)(=O)N2CCOCC2)ccc1F | -5 | -7 | -5 | 0 | 0
CCN(CC)c1ccc(C=C2SC(=S)NC2=O)cc1 | 241* | -380 | -26 | -26 | ·
COc1ccc(NS(=O)(=O)c2cc(NS(=O)(=O)c3cc(C(=O)O)ccc3OC)ccc2C)cc1 | 1 | 3 | -2 | 0 | ·
C[C@@H](C(=O)Nc1nc2ccccc2s1)N1C(=O)C2CC=CCC2C1=O (stereo not given in full) | -3 | -11 | -5 | 0 | -5
Fc1ccc(CN2C3=NCCCN3c3ccccc32)cc1 | -3 | -10 | 2 | 0 | 59*
CCCCn1c(N)c(N(C)C(=O)c2c(C)nn(-c3ccccc3)c2C)c(=O)[nH]c1=O | -2 | -4 | 1 | 0 | -8
COc1ccc2c(c1)c(=O)oc1cc3occ(C(C)(C)C)c3cc12 | 0 | 3 | 1 | 0 | 12*
O=c1c(-c2ccccc2)c(O)c2cccc3c2n1CCC3 | -1 | -6 | 3 | -1 | 20*
O=C(Nc1ccnn1C1CCN(Cc2ccc(CO)o2)CC1)c1ccc2c(c1)OCO2 | -4 | -2 | -3 | -1 | -1
COc1ccccc1C(=O)Oc1ccc2c(c1)O/C(=C\c1ccncc1)C2=O | 35* | -55 | 2 | 6 | 8
Cc1ccc(/C=C(\C#N)C(=O)NC(C)C)o1 | 5 | -2 | -7 | 1 | 1
CCOC(=O)c1ccc(NC(=O)CN2C(=O)C(CC)SC(CC)C2=O)cc1 (stereo not given) | -2 | -28 | -2 | 1 | 38*
S=C(c1ccc(OCc2ccccc2)cc1)N1CCCC1 | -3 | 5 | 0 | -1 | -22
CC[C@]12CCCN3CCc4c(n(c5ccccc45)C(=O)C1)[C@@H]32 | 0 | 12 | -1 | -1 | -2
COCCc1nc2ccc(C(=O)N3CCCC(CCCO)C3)cc2o1 (stereo not given) | 1 | -19 | 4 | 0 | 12*
O=C(COc1ccccc1CNCc1ccccc1)Nc1ccccc1 | -1 | -4 | 2 | 1 | 3
O=C(O)c1ccc2c3c(cccc13)C(=O)N(c1ccccc1)C2=O | 3 | -1 | -1 | 5 | 3
COc1ccccc1NC(=O)CSc1nncn1-c1ccccc1 | -1 | -7 | 2 | 2 | -13
CC(=O)C[C@H](O)CC(=O)[C@@H]1OC(=O)[C@H](C)C/C=C\Cc2ccccc21 | -8 | -5 | -3 | 1 | +
Cc1ccccc1/C=C/c1cc[n+](C)cc1 | 4 | -12 | -2 | 1 | 3
S=c1[nH]ccc2ccccc12 | -4 | -1 | 1 | 0 | ·
SMILES | cardiac RTF act | RTF Ca sens inh | Keap1 Nrf2 FP | C-LANA FP | LANA-H2B inh
COc1ccc(CCN2CC(C(=O)Nc3nnc(Cc4ccccc4)s3)CC2=O)cc1OC (stereo not given) | 7 | -14 | -3 | -1 | 11*
COc1ccccc1C(=O)Nc1ccc2c(c1)nc1n2CCN(Cc2ccccc2)C1 | 0 | -1 | -1 | -1 | 16*
O=C(C[n+]1ccccc1)Nc1ccccc1[N+](=O)[O-] | -8 | 0 | -3 | -1 | 111*
Cn1nc(C(=O)Nc2cc(Cl)ccc2N2CCCC2)c2ccccc2c1=O | -8 | 0 | 3 | -9 | 48*
COc1ccccc1NS(=O)(=O)c1ccc(C(=O)N2CC(C)OC(C)C2)cc1 (stereo not given) | 10 | -15 | -1 | 1 | 20*
Cc1ccc(/C(N)=N/OC(=O)CCCc2ccccc2)cc1 | -2 | 6 | -3 | -2 | 2
CCOC(=O)CCCCC(=O)c1[nH]c(=O)[nH]c1C[n+]1ccccc1 | · | · | · | · | 17*
Cn1cnnc1SCc1ccc(C(=O)N/N=C(\CCC(=O)O)c2ccc(C(C)(C)C)cc2)cc1 | 4 | -5 | -5 | 0 | +
CN(C)C(CNC(=S)Nc1ccc(Cl)cc1)c1cccnc1 (stereo not given) | 0 | 3 | -5 | 1 | -2
CC(C)(C)c1ccc(CSc2nc(N)cc(=O)[nH]2)cc1 | -3 | 1 | 0 | 5 | 0
CC(=O)Nc1cccc(NC(=O)c2cccc(-c3ccc(O)cc3)c2)c1 | 7 | -10 | -5 | 0 | -2
COc1ccccc1NC(=O)C(C)OC(=O)C1CCN(S(=O)(=O)c2ccccc2C(F)(F)F)CC1 (stereo not given) | 8 | -2 | -5 | 0 | ·
O=P(O)(O)CP(=O)(O)O | · | · | · | · | 81*
CC1C=CC=CC=CC=CC=CC=CC=CC(OC2OC(C)C(O)C(N)C2O)CC2OC(O)(CC(O)CC(O)C(O)CCC(O)CC(O)CC(=O)OC(C)C(C)C1O)CC(O)C2C(=O)O (stereo not given) | -1 | -6 | -18 | 68* | ·
COC(=O)Cc1nnc(NC(=O)C(C)C)s1 | 1 | -5 | -6 | 1 | -8
O=C(O)CSCCC(=O)Nc1ccc(F)cc1 | 0 | -1 | -6 | 1 | 28*
O=C(CN(Cc1ccccc1)S(=O)(=O)c1ccc(Cl)cc1)NCC1CCCO1 (stereo not given) | 0 | -12 | 0 | 0 | 14*
CCOC(=O)N1CCN(C(=O)c2cc(COc3ccc(OC)cc3Cl)on2)CC1 | 2 | -3 | -5 | 0 | -1
N#Cc1ccccc1CN1C(=O)S/C(=C/c2cccn2-c2ccc(C(=O)O)cc2)C1=O | 3 | 3 | 1 | 23 | 1
Cc1ccc(NC(=S)N/C(=N/S(=O)(=O)c2ccccc2)c2ccccc2)cc1 | 4 | 6 | -1 | 1 | -3
C=CCn1cc(/C=C/c2cc[n+](C)cc2)c2ccccc21 | 170* | -220 | -155 | -8 | -209
